Most compounds without a hit are left out; they make up all but 4.8% or so of the library.
DAX1 inh-1 = DAX1 (NR0B1) inhibition, primary screen | hit rate 1.1% among 370,000 | HEK293T StAR-luciferase reporter, SF-1/DAX-1 repression relief | inhibition, % at 6.8 µM;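 active = inhibition above the mean over all tested compounds plus 3 SD, cut at about 3.6% in these data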;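 note: 0% = DAX-1 cells with DMSO and 100% = cells lacking DAX-1 with DMSO; higher inhibition means more luminescence from relief of DAX-1 repression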
SMARCA2 activ = activators of SMARCA2 function. hit rate 1% among 370,000. activation, % at 9.1 µM. MG213 cells, MMTV-luciferase reporter, dexamethasone, overnight; in the data active = activation above about 7.8%;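 note: 0% = vehicle wells and 100% = reference activator wells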
hcDAF-12 act = activates DAF-12 receptor from parasite H. contortus; HEK293 hcDAF-12 lit1-tk-luc reporter, luminescence; 0% DMSO, 100% Δ7-dafachronic acid; activation, % at 6.8 µM; hit rate 1.4% among 370,000;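 active = activation above the mean of all tested compounds plus 3 SD, cut at about 5.5% in these data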;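 note: 100% = response to 3 µM Δ7-dafachronic acid high control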
ssDAF12 agonist = S. stercoralis DAF-12 activation, primary screen; hit rate 1% among 370,000; HEK293 ssDAF-12/GRIP1 lit1-tk-luc reporter, luminescence; % of 3 µM dafachronic acid response; activation, % at 6.8 µM;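 active = activation above the mean over all tested compounds plus 3 SD, cut at about 0.9% in these data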;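 note: 0% = DMSO-only wells and 100% = 3 µM delta7-dafachronic acid wells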
DAX1 inh-2 = inhibits human nuclear receptor DAX1 | P51843 | HEK293 Gal4-DAX1 luciferase reporter, luminescence | inhibition, % at 6.75 µM | hit rate 0.99% among 340,000 | AID 504766;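 active = inhibition above the mean over all tested compounds plus 3 SD, cut at about 4.2% in these data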;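 note: 0% = DAX1-transfected cells with DMSO and 100% = empty-vector control cells with DMSO; inhibition shows as a rise in luminescence from relieved DAX1 repression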
Target sequence (P51843 207-470 limits assumed): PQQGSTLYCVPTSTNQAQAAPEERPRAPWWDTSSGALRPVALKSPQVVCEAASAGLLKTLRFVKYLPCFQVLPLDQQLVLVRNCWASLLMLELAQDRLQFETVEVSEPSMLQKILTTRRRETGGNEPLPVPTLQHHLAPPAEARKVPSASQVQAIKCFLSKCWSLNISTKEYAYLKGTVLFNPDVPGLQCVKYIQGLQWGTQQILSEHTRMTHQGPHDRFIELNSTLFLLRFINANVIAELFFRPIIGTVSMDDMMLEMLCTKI
hgDAF-12 ag = agonists of H. glycines DAF-12 nuclear receptor | HEK293 GAL4-hgDAF12 UAS-luciferase reporter, agonist luminescence; normalized to butyrate control | AID 687014 | activation, % at 6.8 µM | hit rate 1.8% among 370,000;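 active = activation above a cutoff set at the mean of all screened compounds plus 3 SD, cut at about 10% in these data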;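 note: 0% = DMSO wells and 100% = sodium butyrate wells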
LXR ag = counter-screen for hcDAF-12 agonists: agonists of human LXR-beta | activation, % at 6.8 µM | shares compounds with hcDAF-12 act | HEK293 Gal4-LXR tk-luc reporter, luminescence, 24 h; normalized: DMSO 0%, positive control 100% | 3,400 tested, under 10 active;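 active = mean percent activation of the reporter above a cutoff set as the average over tested compounds plus their standard deviation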
hcDAF12 conf = confirmation of H. contortus DAF-12 agonists | activation, % at 6.8 µM | HEK293 hcDAF-12 lit1-tk-luc reporter, luminescence; % of Δ7-dafachronic acid response | hit rate 61% among 3,400 | shares compounds with hcDAF-12 act | AID 743032;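 active = mean activation across triplicate tests above the threshold derived from the earlier primary screen, cut at about 5.5% in these data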;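 note: 0% = DMSO only wells and 100% = 3 µM Δ7-dafachronic acid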
hgDAF12 ag = hgDAF-12 agonism, confirmation assay; shares compounds with hgDAF-12 ag; HEK293 GAL4-hgDAF12 luciferase reporter, agonist mode; percent of butyrate response; activation, % at 6.8 µM; hit rate 80% among 3,300; AID 743050;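 active = mean activation over triplicate wells above the hit cutoff derived from the earlier primary screen, cut at about 11% in these data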;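 note: 0% = DMSO low control and 100% = 2 mM sodium butyrate high control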
LXR ag 2 = LXR-beta agonism as DAF-12 counter-screen | shares compounds with hgDAF-12 ag | HEK293 Gal4-LXR luciferase reporter, 24 h | activation, % at 6.8 µM | 3,300 tested, under 10 active | AID 743051;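 active = mean activation of the triplicate above a set limit carried over from the primary screen, none filed active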
* = called active by the depositor; · = no result shown.

SMILES	DAX1 inh-1	SMARCA2 activ	hcDAF-12 act	ssDAF12 agonist	DAX1 inh-2	hgDAF-12 ag	LXR ag	hcDAF12 conf	hgDAF12 ag	LXR ag 2
CN(C)/C=N/C1=C(C#N)C(c2cccs2)c2ccc3ccccc3c2O1 (stereo not given)	-2	0	9.4*	1.0*	1	24*	0	8.5*	14*	0
Cc1cc2cc3c(cc2nc1SCc1ccccn1)OCCO3	-1	3	-2	0	0	0	·	·	·	·
O=C(Nc1cccc(S(=O)(=O)NC2=NCCC2)c1)c1ccc(F)cc1	-2	-3	-2	-1	-2	-2	·	·	·	·
O=C(CSc1nc2ncccc2[nH]1)NC1CCCCC1	0	5	0	-1	0	0	·	·	·	·
COc1cc(NC(=O)c2nccnc2N)cc(C(=O)Nc2cccc(C(F)(F)F)c2)c1	1	-2	0	0	1	1	·	·	·	·
C/C(N)=C(/C#N)C(=O)CSc1nc2ccc(C)cc2[nH]1	4.3*	8	11*	1.4*	2	17*	1	7.1*	16*	1
O=C(N/N=C/c1cc(Br)ccc1O)c1cccc(N2CCCC2=O)c1	-2	-3	-2	-1	2	-9	·	·	·	·
CSCC[C@H](NC(=O)OC(C)(C)C)C(=O)N1CCC(C(=O)N[C@@H](C)C(=O)NCc2ccc(F)cc2)CC1	2	-3	1	-1	2	-1	·	·	·	·
CCC(C)n1c(/C=C/c2ccccc2)nc2ccccc21 (stereo not given)	0	3	2	-1	-1	3	·	·	·	·
Cc1cc(N)n(-c2cc(C)c3ccccc3n2)n1	4	7.9*	9.9*	1.6*	1	17*	1	13*	17*	1
COc1ccc(NC(=O)c2cc3ccccc3cc2OC)cc1	2	6	12*	3.2*	4	15*	1	12*	17*	1
Cc1ccc(NC(=O)c2cc3ccccc3oc2=N)cc1	3.7*	4	11*	0.9*	2	14*	1	17*	7	1
Cc1ccc(NC(=S)c2nc3ccccc3s2)cc1	-1	-1	2	-1	2	-1	·	·	·	·
CCn1c(=O)cc(SCC(=O)NCCCN2CCN(c3ccc(F)cc3)CC2)c2ccccc21	-1	2	-2	-1	0	-3	·	·	·	·
COc1cc(OC)cc(-c2cc3ccc(OC)cc3cn2)c1	1	7	6.7*	0.9*	3	16*	2	6.6*	19*	1
COc1ccc2oc(C(=O)c3ccccc3)c(N)c2c1	4	6	7.4*	1	·	15*	2	6.7*	20*	1
C=CCN1CC(c2nc3ccccc3n2Cc2cccc3ccccc23)CC1=O (stereo not given)	0	1	-1	-2	0	-3	·	·	·	·
CC(=Nc1ccccc1)c1sc2ccccc2c1O	2	2	20*	2.1*	3	17*	2	11*	26*	2
O=C(Nc1ccccc1N1CCCCC1)c1ncoc1-c1cccc(F)c1	1	1	7.0*	-1	1	1	0	2	·	·
COc1ccc(OC)c(N(CC(=O)N2CCN(Cc3ccccc3)CC2)S(C)(=O)=O)c1	0	-2	-2	-1	0	0	·	·	·	·
O=C(Nc1ccccc1)Nc1cccc2cccnc12	1	2	9.0*	1.8*	3	15*	1	8.6*	17*	1

Source: PubChem BioAssay (The Scripps Research Institute Molecular Screening Center)
